Experimental findings from article PMC8384837, “Expanding the binding specificity for RNA recognition by a PUF domain” are described below.

Assay in all cases: yeast three-hybrid, YBZ-1, SC-Leu-His + 0.5 mM 3-AT, 4 days
Holding throughout (conditions): tags: N-Gal4 AD-HA kept; label: inside an RPR1-promoter hybrid RNA with tandem MS2 sites; ssRNA

For one assay, the target named is PUM1 PUF domain R1-MVR (Homo sapiens, UniProt Q14671 828-1176, S863M;R864V;Q867R). A digest of the protocol: (§1)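 Sequencing with Illumina followed PCR amplification of the repeat regions from transformants grown four days on SC-Leu (input) or SC-Leu-His + 0.5 mM 3-AT (selection). The transformants were strain YBZ-1 with a LexA–MS2 coat fusion and a HIS3 reporter, carrying Pumilio-1 PUF domain libraries and matching RNA elements. The interaction score is the log change in variant frequency from input to selection, computed in log2 with a pseudocount of 1 for absent variants.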

A further assay deals with PUM1 PUF domain R1-ARR (Homo sapiens, UniProt Q14671 828-1176, S863A;Q867R). In a few lines: as §1
For another assay, the target named is PUM1 PUF domain R3-WWG (Homo sapiens, UniProt Q14671 828-1176, C935W;R936W;Q939G). In a few lines: as §1
The next assay addresses T1, PUM1 PUF domain R6-IWR (Homo sapiens, UniProt Q14671 828-1176, N1043I;Y1044W;Q1047R).
T1 sequence: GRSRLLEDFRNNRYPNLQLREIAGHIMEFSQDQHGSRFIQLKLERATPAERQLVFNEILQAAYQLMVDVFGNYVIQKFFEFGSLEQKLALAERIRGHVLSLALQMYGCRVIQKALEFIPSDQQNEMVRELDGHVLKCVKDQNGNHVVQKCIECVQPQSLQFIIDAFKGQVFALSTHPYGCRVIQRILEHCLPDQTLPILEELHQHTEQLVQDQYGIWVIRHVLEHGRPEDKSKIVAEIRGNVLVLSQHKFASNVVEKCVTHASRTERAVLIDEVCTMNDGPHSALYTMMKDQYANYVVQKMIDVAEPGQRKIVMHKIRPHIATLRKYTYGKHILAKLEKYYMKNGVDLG
A digest of the protocol: as §1

A further assay addresses PUM1 PUF domain R5-RAC (Homo sapiens, UniProt Q14671 828-1176, C1007R;R1008A;Q1011C). In a few lines: as §1
The target of the next assay is PUM1 PUF domain R4-DYR (Homo sapiens, UniProt Q14671 828-1176, N971D;H972Y;Q975R). In a few lines: as §1
In the next assay the target is PUM1 PUF domain R4-GWW (Homo sapiens, UniProt Q14671 828-1176, N971G;H972W;Q975W). In a few lines:
as §1

Another assay deals with PUM1 PUF domain R4-CYP (Homo sapiens, UniProt Q14671 828-1176, N971C;H972Y;Q975P). In a few lines:
as §1

Another assay addresses PUM1 PUF domain R4-RNY (Homo sapiens, UniProt Q14671 828-1176, N971R;H972N;Q975Y). In a few lines: as §1
Another assay addresses PUM1 PUF domain R4-SWP (Homo sapiens, UniProt Q14671 828-1176, N971S;H972W;Q975P). In a few lines:
as §1

For a further assay, the target named is PUM1 PUF domain R5-HRL (Homo sapiens, UniProt Q14671 828-1176, C1007H;Q1011L). A digest of the protocol: as §1
In the next assay the target is PUM1 PUF domain R5-SPC (Homo sapiens, UniProt Q14671 828-1176, C1007S;R1008P;Q1011C). A digest of the protocol:
as §1

For a further assay, the target named is PUM1 PUF domain R5-MHA (Homo sapiens, UniProt Q14671 828-1176, C1007M;R1008H;Q1011A). A digest of the protocol: as §1
The target of a further assay is PUM1 PUF domain R5-QCS (Homo sapiens, UniProt Q14671 828-1176, C1007Q;R1008C;Q1011S). A digest of the protocol:
as §1

The target of the next assay is PUM1 PUF domain R5-SIS (Homo sapiens, UniProt Q14671 828-1176, C1007S;R1008I;Q1011S). A digest of the protocol:
as §1

The target in the next assay is PUM1 PUF domain R3-RCN (Homo sapiens, UniProt Q14671 828-1176, C935R;R936C;Q939N). A digest of the protocol: as §1

For “GGCUAGAACUAGUGGAUCCCCCGGCGCCCGGCGGCUCGAGCCCGGGUAAGUGUAAAUUGUCUGCAUGCCGCCGGGCGCCAUGCCUGCAGGUCGACUCUAGAAAACAUG”, the figures for the binding signal with PUM1 PUF domain R1-MVR and with PUM1 PUF domain R1-ARR were 1.71 log2 enrichment (interaction score) and 1.97 log2 enrichment (interaction score), respectively.

Regarding “GGCUAGAACUAGUGGAUCCCCCGGCGCCCGGCGGCUCGAGCCCGGGUAAGUGUAAGUAGUCUGCAUGCCGCCGGGCGCCAUGCCUGCAGGUCGACUCUAGAAAACAUG”, the binding signal with PUM1 PUF domain R3-WWG was 4.28 log2 enrichment (interaction score).

For the sequence “GGCUAGAACUAGUGGAUCCCCCGGCGCCCGGCGGCUCGAGCCCGGGUAAGUGUAAAUAGUCUGCAUGCCGCCGGGCGCCAUGCCUGCAGGUCGACUCUAGAAAACAUG”, the binding signal is 6.32 log2 enrichment (interaction score) with PUM1 PUF domain R6-IWR; 0.59 log2 enrichment (interaction score) with PUM1 PUF domain R5-RAC; 1.4 log2 enrichment (interaction score) with PUM1 PUF domain R4-DYR; 3.18 log2 enrichment (interaction score) with PUM1 PUF domain R4-GWW; 5.36 log2 enrichment (interaction score) with PUM1 PUF domain R4-CYP; 3.7 log2 enrichment (interaction score) with PUM1 PUF domain R4-RNY. Besides, the binding signal with PUM1 PUF domain R4-SWP was 5.57 log2 enrichment (interaction score).

“GGCUAGAACUAGUGGAUCCCCCGGCGCCCGGCGGCUCGAGCCCGGGUAAGUGUUAAUAGUCUGCAUGCCGCCGGGCGCCAUGCCUGCAGGUCGACUCUAGAAAACAUG”: the binding signal with PUM1 PUF domain R5-HRL was 4.98 log2 enrichment (interaction score); in the assay with PUM1 PUF domain R5-SPC, 2.48 log2 enrichment (interaction score); in the assay with PUM1 PUF domain R5-MHA, 4.69 log2 enrichment (interaction score); in the assay with PUM1 PUF domain R5-QCS it was 0.61 log2 enrichment (interaction score).

For the sequence “GGCUAGAACUAGUGGAUCCCCCGGCGCCCGGCGGCUCGAGCCCGGGUAAGUGUGAAUAGUCUGCAUGCCGCCGGGCGCCAUGCCUGCAGGUCGACUCUAGAAAACAUG”, the binding signal in the assay with PUM1 PUF domain R5-SIS is 3.76 log2 enrichment (interaction score); with PUM1 PUF domain R5-QCS it was 3.56 log2 enrichment (interaction score).

On to “GGCUAGAACUAGUGGAUCCCCCGGCGCCCGGCGGCUCGAGCCCGGGUAAGUGUAAAUCGUCUGCAUGCCGCCGGGCGCCAUGCCUGCAGGUCGACUCUAGAAAACAUG”, for which the binding signal in the assay with PUM1 PUF domain R1-MVR is 2.85 log2 enrichment (interaction score); with PUM1 PUF domain R1-ARR it was 2.95 log2 enrichment (interaction score).

As to “GGCUAGAACUAGUGGAUCCCCCGGCGCCCGGCGGCUCGAGCCCGGGUAAGUGUAAUUAGUCUGCAUGCCGCCGGGCGCCAUGCCUGCAGGUCGACUCUAGAAAACAUG”, the values for the binding signal in the assay with PUM1 PUF domain R3-WWG and in the assay with PUM1 PUF domain R3-RCN were 4.2 log2 enrichment (interaction score) and 2.71 log2 enrichment (interaction score), respectively.
